In PubChem BioAssay:
Active and inactive are the calls of the source.

What was measured:
Albumin (Bos taurus) = Albumin (Bos taurus) (UniProt P02769); experiment: compounds binding labelled BSA control protein – biochemical, small-molecule microarray, Alexa647 label, 635/667 nm fluorescence, artefact control for SMM control protein annotation, profiling panel (AID 1118); details: BSA-A647 binding, fluorescence 635 nm, higher = more signal;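 note: score merges 667 nm emission intensity and signal-to-noise per printed compound spot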
[1] = probe aXIP binding to arrayed compounds – biochemical, NeuroSMM set, 635/667 nm fluorescence, primary screen (AID 1119); details: small-molecule microarray, higher = more signal, called active from +8 up or from −8 down;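 note: probe is the protein aXip251-270 applied at 1 µg/mL to compound-printed slides; binding of probe to printed compounds measured as 667 nm fluorescence plus signal to noise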
[2] = probe aNOTCH3 binding on compound microarray – biochemical, small-molecule microarray, 635/667 nm fluorescence, primary screen (AID 1120); details: higher = more signal;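 note: probe is a biotin-tagged antibody raised against NOTCH3 rather than NOTCH3 protein; score merges spot fluorescence near 667 nm with spot signal to noise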
[3] = probe aNOTCH2 binding on compound microarray – biochemical, small-molecule microarray, 635/667 nm fluorescence, primary screen (AID 1121); details: higher = more signal;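 note: score merges feature fluorescence read at 667 nm with its signal to noise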
[4] = biological target: Carbonic anhydrase 2 (Homo sapiens) (UniProt P00918); experiment: compounds binding carbonic anhydrase 2 – biochemical, small-molecule microarray, Alexa647-labelled CAII, profiling panel (AID 1122); details: CAII-A647 binding fluorescence, higher = more signal
[5] = COS7 lysate on small-molecule microarray, probe aHis, 635 nm (AID 1123); details: COS7 cell lysate, fluorescence, higher = more signal;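 note: z-score combines 667nm fluorescence intensity with signal-to-noise per printed compound spot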
[6] = probe aLAP1 signal on lysate-treated microarray – cell lysate, small-molecule microarray, COS7 lysate, primary screen (AID 1124); details: probe aLAP1, fluorescence, higher = more signal;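 note: lysate comes from COS7 cells expressing LAP1 and is applied at 0.3 µg/mL; score merges spot fluorescence near 667 nm with signal-to-noise over triplicate slides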
Sam68 (KHDRBS1) = experiment: compounds binding KHDRBS1 protein – biochemical, small-molecule microarray, 635 nm fluorescence, primary screen (AID 1125); details: higher = more signal;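 note: score merges 667 nm channel intensity with signal to noise over triplicate slides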
[7] = system: Chordin-like protein 2 (CHRDL2); experiment: compounds binding chordin-like 2 – biochemical, small-molecule microarray, 635 nm fluorescence, primary screen (AID 1126); details: fluorescence 635 nm, higher = more signal;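 note: printed compound slides probed with Chrdl2 protein at 4 µg/mL for 1 h at 4 C; score merges 667 nm emission intensity with signal to noise over three replicate slides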
[8] = biological target: Concanavalin-A (Canavalia ensiformis) (UniProt P02866); experiment: compounds binding concanavalin A lectin – biochemical, small-molecule microarray, Alexa647 label, 635 nm, artefact control for SMM control protein annotation, primary screen (AID 1127); details: ConA-A647 binding fluorescence, higher = more signal;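 note: z combines 667 nm emission intensity with signal-to-noise across three replicate slides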
[9] = compounds binding Alexa647 anti-His antibody – biochemical, small-molecule microarray, 635 nm fluorescence, artefact control for SMM control protein annotation, primary screen (AID 1128); details: higher = more signal;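 note: score merges feature fluorescence with signal-to-noise for each printed compound spot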
[10] = system: Human papillomavirus type 1a E7 protein (residues 1-88); experiment: HPV1a E7 small-molecule binders, primary screen, biochemical, small-molecule microarray, residues 1-88, 635 nm (AID 1129); details: small-molecule microarray binding, fluorescence 635 nm; higher = more signal
[11] = biological target: Focal adhesion kinase 1 (Homo sapiens) (UniProt Q05397); experiment: PTK2 protein binding on printed compound slides – biochemical, small-molecule microarray, 635/667 nm fluorescence, BSA, DTT, primary screen (AID 1130); details: 635 nm fluorescence, higher = more signal;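 note: composite of spot emission at 667 nm and signal to noise over triplicate slides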
[12] = system: Fibrinogen (Alexa647-labelled); experiment: Alexa647-fibrinogen binding to printed small molecules – biochemical, small-molecule microarray, 635/667 nm fluorescence, artefact control for SMM control-protein annotation, profiling panel (AID 1131); details: fibrinogen-A647 binding fluorescence, higher = more signal;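 note: z-score merges 667 nm fluorescence with per-spot signal-to-noise over triplicate slides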
[13] = biological target: Follistatin (Homo sapiens) (UniProt P19883); experiment: FST protein binding to printed compounds – biochemical, small-molecule microarray, 635/667 nm fluorescence, primary screen (AID 1132); details: 635 nm fluorescence, higher = more signal
[14] = biological target: Fibroblast growth factor 2 (Homo sapiens) (UniProt P09038); experiment: basic fibroblast growth factor binding to printed compounds – biochemical, small-molecule microarray, 635/667 nm fluorescence, primary screen (AID 1133); details: FGF2, fluorescence 635/667, higher = more signal
[15] = JC-1 mitochondrial potential readout, lung cancer cells – cell-based, A549, JC-1 fluorescence, basal, 24 h, 100 nL, profiling panel (AID 1138); details: higher = more signal;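 note: A549 lung adenocarcinoma cells under basal conditions with no added stimulus; test concentration not given here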
Lefty1 = Lefty1 protein binding to printed compounds – biochemical, small-molecule microarray, 635/667 nm fluorescence, primary screen (AID 1139); details: fluorescence 635/667, higher = more signal
[16] = system: wheat germ agglutinin (Triticum aestivum), Alexa647-labelled; experiment: Alexa647-WGA lectin binding to printed small molecules – biochemical, small-molecule microarray, 635/667 nm fluorescence, artefact control for SMM control-protein annotation, profiling panel (AID 1140); details: WGA-A647 binding, 635 nm fluorescence, higher = more signal;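 note: score merges 667 nm feature emission with signal to noise over triplicate slides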
[17] = biological target: Luciferin 4-monooxygenase (Photinus pyralis) (UniProt P08659); experiment: inhibition of purified Photinus pyralis luciferase – biochemical, luminescence, purified enzyme, 2006 set, primary screen (AID 1141); details: purified firefly luciferase, SteadyGlo luminescence, 30 min; higher = more signal, called active from +8 up or from −8 down;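 note: cell-free assay with purified firefly luciferase at 100 ng per well in PBS; test concentration not given here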
Luciferin 4-monooxygenase (Photinus pyralis), sequence (P08659 whole entry, looked up): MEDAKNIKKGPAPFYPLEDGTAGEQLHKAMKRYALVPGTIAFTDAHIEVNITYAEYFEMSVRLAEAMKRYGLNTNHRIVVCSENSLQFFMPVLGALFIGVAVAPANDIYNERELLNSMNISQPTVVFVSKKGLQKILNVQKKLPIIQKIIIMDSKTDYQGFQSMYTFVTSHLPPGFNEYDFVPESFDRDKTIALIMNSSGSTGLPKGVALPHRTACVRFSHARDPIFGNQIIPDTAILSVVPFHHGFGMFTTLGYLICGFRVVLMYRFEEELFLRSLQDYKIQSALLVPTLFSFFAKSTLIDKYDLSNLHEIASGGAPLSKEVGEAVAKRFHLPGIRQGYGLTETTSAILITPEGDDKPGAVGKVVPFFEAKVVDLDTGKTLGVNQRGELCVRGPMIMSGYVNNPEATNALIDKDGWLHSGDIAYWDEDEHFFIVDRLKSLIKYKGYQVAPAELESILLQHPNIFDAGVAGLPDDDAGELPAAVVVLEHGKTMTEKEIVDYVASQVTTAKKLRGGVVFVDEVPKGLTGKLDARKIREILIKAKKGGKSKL

Albumin (Bos taurus), sequence (P02769 whole entry, looked up): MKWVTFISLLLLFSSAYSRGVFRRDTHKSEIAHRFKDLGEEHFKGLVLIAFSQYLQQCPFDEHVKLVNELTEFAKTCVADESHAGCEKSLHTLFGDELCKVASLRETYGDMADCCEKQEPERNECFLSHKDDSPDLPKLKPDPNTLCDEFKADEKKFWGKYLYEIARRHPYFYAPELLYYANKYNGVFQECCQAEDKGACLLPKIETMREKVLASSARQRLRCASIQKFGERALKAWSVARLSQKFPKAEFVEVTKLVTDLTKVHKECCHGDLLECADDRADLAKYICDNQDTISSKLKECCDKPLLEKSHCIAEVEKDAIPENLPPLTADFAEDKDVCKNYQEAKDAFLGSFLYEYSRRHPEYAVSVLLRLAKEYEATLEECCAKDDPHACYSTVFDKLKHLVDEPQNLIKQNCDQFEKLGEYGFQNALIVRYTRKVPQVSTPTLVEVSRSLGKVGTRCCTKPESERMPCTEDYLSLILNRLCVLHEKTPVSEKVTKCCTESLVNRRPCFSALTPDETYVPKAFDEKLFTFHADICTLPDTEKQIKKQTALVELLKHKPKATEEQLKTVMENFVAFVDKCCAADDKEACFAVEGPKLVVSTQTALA
Concanavalin-A (Canavalia ensiformis), sequence (P02866 whole entry, looked up): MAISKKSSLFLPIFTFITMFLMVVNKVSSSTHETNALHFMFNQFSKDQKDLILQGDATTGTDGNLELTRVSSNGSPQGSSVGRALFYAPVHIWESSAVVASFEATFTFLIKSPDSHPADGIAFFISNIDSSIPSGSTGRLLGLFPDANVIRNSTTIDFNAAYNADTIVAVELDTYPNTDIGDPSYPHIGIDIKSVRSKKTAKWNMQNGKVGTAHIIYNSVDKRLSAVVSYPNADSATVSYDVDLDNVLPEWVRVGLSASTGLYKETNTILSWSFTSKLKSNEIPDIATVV
Focal adhesion kinase 1 (Homo sapiens), sequence (Q05397 whole entry, looked up): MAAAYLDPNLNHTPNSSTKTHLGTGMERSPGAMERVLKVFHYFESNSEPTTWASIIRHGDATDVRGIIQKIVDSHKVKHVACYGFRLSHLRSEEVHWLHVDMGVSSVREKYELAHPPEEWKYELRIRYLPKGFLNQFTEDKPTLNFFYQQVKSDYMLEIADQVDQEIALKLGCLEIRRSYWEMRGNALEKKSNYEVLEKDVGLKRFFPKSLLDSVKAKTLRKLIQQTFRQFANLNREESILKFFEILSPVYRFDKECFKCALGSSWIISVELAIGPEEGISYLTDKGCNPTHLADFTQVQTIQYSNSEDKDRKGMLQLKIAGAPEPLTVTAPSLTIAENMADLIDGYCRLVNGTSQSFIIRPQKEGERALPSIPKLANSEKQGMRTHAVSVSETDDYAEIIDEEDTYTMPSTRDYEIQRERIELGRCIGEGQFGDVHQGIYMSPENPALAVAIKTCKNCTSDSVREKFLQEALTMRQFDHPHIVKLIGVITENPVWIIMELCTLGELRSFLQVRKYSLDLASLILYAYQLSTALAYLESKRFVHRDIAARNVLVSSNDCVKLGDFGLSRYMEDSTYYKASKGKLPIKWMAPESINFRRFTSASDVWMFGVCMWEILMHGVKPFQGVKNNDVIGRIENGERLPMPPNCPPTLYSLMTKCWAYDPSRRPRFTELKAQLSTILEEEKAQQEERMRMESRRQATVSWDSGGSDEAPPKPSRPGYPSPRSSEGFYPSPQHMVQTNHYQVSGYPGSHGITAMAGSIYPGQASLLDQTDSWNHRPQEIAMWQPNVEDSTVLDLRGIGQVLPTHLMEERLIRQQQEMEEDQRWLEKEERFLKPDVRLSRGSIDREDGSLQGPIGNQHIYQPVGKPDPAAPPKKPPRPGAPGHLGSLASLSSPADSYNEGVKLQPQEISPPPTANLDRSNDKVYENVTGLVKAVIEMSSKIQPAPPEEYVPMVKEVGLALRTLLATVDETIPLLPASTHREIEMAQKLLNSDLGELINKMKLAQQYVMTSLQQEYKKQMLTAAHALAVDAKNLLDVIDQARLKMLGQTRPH
Follistatin (Homo sapiens), sequence (P19883 whole entry, looked up): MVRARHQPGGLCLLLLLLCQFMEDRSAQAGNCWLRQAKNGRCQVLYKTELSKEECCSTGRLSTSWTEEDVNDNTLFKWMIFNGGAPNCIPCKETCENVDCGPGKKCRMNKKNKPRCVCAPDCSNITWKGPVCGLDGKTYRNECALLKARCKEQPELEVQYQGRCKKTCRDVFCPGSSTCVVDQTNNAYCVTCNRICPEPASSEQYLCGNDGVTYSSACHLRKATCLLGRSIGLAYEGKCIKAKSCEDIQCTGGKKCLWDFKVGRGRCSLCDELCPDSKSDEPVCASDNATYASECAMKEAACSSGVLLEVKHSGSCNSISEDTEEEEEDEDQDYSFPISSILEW
Fibroblast growth factor 2 (Homo sapiens), sequence (P09038 whole entry, looked up): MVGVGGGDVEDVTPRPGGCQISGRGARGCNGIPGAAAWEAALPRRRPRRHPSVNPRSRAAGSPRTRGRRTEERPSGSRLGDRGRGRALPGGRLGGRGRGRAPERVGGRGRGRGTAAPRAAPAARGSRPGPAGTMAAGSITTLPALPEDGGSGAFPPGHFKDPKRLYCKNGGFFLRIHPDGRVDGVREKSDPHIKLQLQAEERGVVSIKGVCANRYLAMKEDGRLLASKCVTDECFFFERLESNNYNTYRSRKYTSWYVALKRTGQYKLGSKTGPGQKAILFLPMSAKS

Compound | composite z-score (Albumin (Bos taurus)) | composite Z-score [1] | composite z-score [2] | composite z-score [3] | composite z-score [4] | composite z-score [5] | composite z-score [6] | composite z-score (Sam68 (KHDRBS1)) | composite z-score [7] | composite z-score [8] | composite z-score [9] | composite z-score [10] | composite z-score [11] | composite z-score [12] | composite z-score [13] | composite z-score [14] | z-score [15] | composite z-score (Lefty1) | composite z-score [16] | z-score [17]
COCCOC(=O)N1C(=O)[C@@]2(c3cc(C#Cc4ccc(OC)cc4)ccc31)[C@H](c1ccc(OCCO)cc1)N1[C@H](c3ccccc3)[C@H](c3ccccc3)OC(=O)[C@H]1[C@@H]2C(=O)NC[C@H](O)c1ccccc1 | 0.314 | 0.217 (inactive) | 0.154 | 0.0022 | 0.471 | 0.575 | 0.511 | 1.3 | 0.311 | 1.16 | 1.2 | 1.17 | 1.32 | 0.941 | 1.33 | 1.19 | -0.936 | 0.979 | 1.05 | -0.563 (inactive)
[N-]=[N+]=NCc1ccccc1[C@@H]1OC(c2ccc(OCCCO)cc2)=N[C@]1(Cc1ccccc1N=[N+]=[N-])C(=O)NCC(O)CO (stereo not given in full) | 0.98 | 0.71 (inactive) | 0.409 | 0.252 | 0.614 | 3.16 | 0.695 | 1.32 | -0.703 | 1.11 | 2.76 | 1.2 | 0.955 | 0.911 | 1.05 | 1.26 | 0.637 | -0.459 | 1.22 | -2.1 (inactive)
C=C(COC)C(=O)CC[C@@H](OC(C)=O)c1ccccc1OCCO | -0.145 | -0.975 (inactive) | 0.183 | -0.15 | 0.675 | -0.762 | 0.583 | 0.789 | -0.0113 | -0.0386 | 0.456 | 0.318 | -0.517 | -0.698 | 1.15 | 1.09 | 0.356 | 0.791 | 0.523 | -2.79 (inactive)
C=CC1c2cc(O)c(OC)cc2CCN1C (stereo not given) | 0.582 | 0.694 (inactive) | -0.136 | -0.126 | 0.886 | -0.0207 | 0.0879 | -0.589 | -0.644 | -1.24 | 0.586 | -1.39 | -0.636 | -0.934 | -0.424 | -0.475 | -0.0592 | -1.23 | 0.356 | -0.0535 (inactive)
C=CCOC(=O)[C@H]1[C@@H]2C(=O)O[C@@H](c3ccccc3)[C@@H](c3ccccc3)N2[C@@H](c2ccc(OCCOC(=O)[C@H]3C[C@H]4C(=O)N[C@@H](CC(C)C)C(=O)N4[C@H]3c3ccc(O)cc3)cc2)[C@]12C(=O)Nc1ccccc12 | -1.5 | 0.0398 (inactive) | 0.0695 | -0.0666 | 0.368 | 1.74 | 0.878 | 1.31 | 1.26 | 1.06 | 0.1 | 1.26 | 0.66 | 0.8 | 1.36 | 1.79 | -1.48 | 1.39 | 0.624 | -0.782 (inactive)
O=C1NC(=O)C2C1C=CC(C(O)c1ccc([N+](=O)[O-])cc1)N2Nc1ccccn1 (stereo not given) | -0.494 | -0.267 (inactive) | -0.173 | -0.0843 | 0.265 | 0.555 | 0.0223 | -0.413 | 0.472 | -0.257 | 0.753 | 0.175 | -0.329 | 0.0114 | -0.12 | -0.163 | -0.0893 | -0.262 | -0.0047 | -1.48 (inactive)
C=CCOC(=O)[C@@H]1[C@H]2C(=O)O[C@H](c3ccccc3)[C@H](c3ccccc3)N2[C@H](c2ccc(OCCOC(=O)[C@H]3C[C@H]4C(=O)N[C@@H](CCCCN(C)C)C(=O)N4[C@H]3c3ccc(O)cc3)cc2)[C@@]12C(=O)Nc1ccc(I)cc12 | -0.839 | 0.929 (inactive) | 0.0006 | -0.0698 | 0.426 | 1.95 | 0.148 | 1.29 | 1.1 | 1.15 | 1.2 | 1.17 | 1.03 | 0.541 | 1.4 | 1.37 | -0.641 | 1.58 | 0.538 | -4.54 (inactive)
COC(=O)[C@@]1(Cc2ccccc2)[C@H]2c3cc(C(=O)N(C)C)n(CCSC(=N)N)c3C[C@H]2CN1C(=O)c1ccccc1 | -0.107 | 1.22 (inactive) | 0.0159 | 0.0591 | 0.877 | 0.778 | 1.63 | -1.71 | -0.721 | -1.36 | 0.367 | 0.336 | 0.117 | 0.869 | -0.239 | 0.277 | 0.378 | -0.318 | 0.164 | 1.13 (inactive)
COC(=O)[C@@]1(Cc2ccccc2)[C@H]2c3cc(C(=O)N(C)C)n(Cc4ccc(C(F)(F)F)nc4)c3C[C@H]2CN1C(=O)c1ccccc1 | 0.463 | -0.031 (inactive) | 0.39 | 0.329 | 0.849 | 3.31 | 0.427 | 1.3 | -0.43 | 0.715 | 0.0389 | 1.29 | 0.74 | 1.01 | 0.714 | -0.428 | 0.353 | -0.655 | 0.736 | 2.32 (inactive)
CCCCC(O)C1C=CC2C(=O)N(c3ccccc3)C(=O)C2N1Nc1ccc(C#N)cc1 (stereo not given) | 0.859 | 0.22 (inactive) | 0.426 | 0.349 | 0.721 | 2.68 | 1.23 | 1.17 | -0.0433 | 0.778 | 0.584 | 1.13 | 0.764 | 0.981 | 0.0191 | 0.0696 | 0.0808 | -0.295 | 0.819 | -1.45 (inactive)
COc1ccc(C(=O)Nc2cccc(CN3C(=O)[C@@]4(O[C@@H](CC(=O)N5CCC[C@H]5CO)[C@H]([Si](C)(C)c5ccc(OC)cc5)[C@H]4C)c4ccccc43)c2)cc1 | 0.343 | -0.0697 (inactive) | 0.0305 | -0.11 | 0.531 | 1.75 | -0.19 | 1.34 | 0.862 | 1.17 | 1.39 | 1.03 | 0.988 | 0.875 | 1.08 | 1.1 | 1.53 | 0.703 | 0.7 | -0.599 (inactive)
